According to the supplement of paper PMC6089552:
About 300 (9.4%) of roughly 3,200 compounds showed activity. The list comes from a sample in which actives are over-represented; it also holds similar structures and randomly drawn compounds.

Test system: A673/TR/shEF
Assay: cell viability (LOESS-normalised, relative to median of negative controls) (log2 ratio); higher = more viable cells (less compound effect), active = hit call of the paper (over 3 MAD below the median)
Conditions: treatment time: 72 h
How it was run: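 Doxycycline, present or absent from 24 h before compounds, was used to induce EWS-FLI1 shRNA knockdown in A673/TR/shEF Ewing sarcoma cells at 1,500 per well in 384-well plates. Cells then received library compounds at two or more concentrations, or DMSO controls, for three days. Viability was measured by CellTiter-Glo luminescence on an Envision reader, and per-plate LOESS correction, division by the negative-control median and log2 transformation followed.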

[1] = 0.25 µM, library screen: screen2, EWS-FLI1 expression: high (no doxycycline)
[2] = 0.25 µM, library screen: screen2, EWS-FLI1 expression: low (doxycycline-induced shRNA knockdown)
[3] = 2.5 µM, library screen: screen2, EWS-FLI1 expression: high (no doxycycline)
[4] = 2.5 µM, library screen: screen2, EWS-FLI1 expression: low (doxycycline-induced shRNA knockdown)
[5] = 0.025 µM, library screen: screen1, EWS-FLI1 expression: high (no doxycycline)
[6] = 0.025 µM, library screen: screen1, EWS-FLI1 expression: low (doxycycline-induced shRNA knockdown)
[7] = 0.25 µM, library screen: screen1, EWS-FLI1 expression: high (no doxycycline)
[8] = 0.25 µM, library screen: screen1, EWS-FLI1 expression: low (doxycycline-induced shRNA knockdown)
[9] = 2.5 µM, library screen: screen1, EWS-FLI1 expression: high (no doxycycline)
[10] = 2.5 µM, library screen: screen1, EWS-FLI1 expression: low (doxycycline-induced shRNA knockdown)
[11] = 25 µM, library screen: screen1, EWS-FLI1 expression: high (no doxycycline)
[12] = 25 µM, library screen: screen1, EWS-FLI1 expression: low (doxycycline-induced shRNA knockdown)
[13] = 0.103 µM, library screen: screen3, EWS-FLI1 expression: high (no doxycycline)
[14] = 0.103 µM, library screen: screen3, EWS-FLI1 expression: low (doxycycline-induced shRNA knockdown)
[15] = 0.308 µM, library screen: screen3, EWS-FLI1 expression: high (no doxycycline)
[16] = 0.308 µM, library screen: screen3, EWS-FLI1 expression: low (doxycycline-induced shRNA knockdown)
[17] = 0.926 µM, library screen: screen3, EWS-FLI1 expression: high (no doxycycline)
[18] = 0.926 µM, library screen: screen3, EWS-FLI1 expression: low (doxycycline-induced shRNA knockdown)
[19] = 2.8 µM, library screen: screen3, EWS-FLI1 expression: high (no doxycycline)
[20] = 2.8 µM, library screen: screen3, EWS-FLI1 expression: low (doxycycline-induced shRNA knockdown)
[21] = 8.3 µM, library screen: screen3, EWS-FLI1 expression: high (no doxycycline)
[22] = 8.3 µM, library screen: screen3, EWS-FLI1 expression: low (doxycycline-induced shRNA knockdown)
[23] = 25 µM, library screen: screen3, EWS-FLI1 expression: high (no doxycycline)
[24] = 25 µM, library screen: screen3, EWS-FLI1 expression: low (doxycycline-induced shRNA knockdown)

Measured: cell viability (log2)

Nc1nc(OCc2ccccc2)c2[nH]cnc2n1
inactive: [1] 0.21 | [2] 0.111 | [3] 0.106 | [4] 0.0266

Nc1ncc2[nH]cnc2n1
inactive: [5] 0.156 | [6] 0.0178 | [7] 0.22 | [8] 0.0137 | [10] 0.025 | [11] -0.0198 | [12] 0.0477
active: [9] -0.0954

Nc1ncnc2nc[nH]c12
inactive: [13] -0.0276 | [14] 0.0358 | [7] -0.00904 | [8] 0.112 | [15] 0.0266 | [16] 0.0376 | [17] 0.0356 | [18] 0.0359 | [9] 0.0839 | [10] 0.087 | [19] -0.0229 | [20] 0.045 | [21] -0.016 | [22] 0.0209 | [23] 0.0262 | [24] 0.0745

CN1CCC[C@@H]1c1cccnc1
inactive: [1] 0.0881 | [2] 0.0848 | [3] 0.112 | [4] 0.123

C[C@H](C[C@@H](O)[C@@H]1OC1(C)C)[C@@H]1CC[C@]2(C)C3=CC[C@H]4C(C)(C)C(=O)CC[C@]4(C)[C@H]3CC[C@@]12C
inactive: [7] 0.0762 | [8] 0.064 | [9] 0.0491 | [10] 0.136

Nc1ncnc2c1ncn2C1OC(C(=O)NC2CC2)C(O)C1O (stereo unspecified)
inactive: [1] 0.208 | [2] 0.0695 | [3] 0.136 | [4] 0.0888

Nc1ncnc2c1ncn2[C@@H]1O[C@H](CO)[C@@H](O)[C@H]1O
active: [1] -0.195
inactive: [13] 0.0648 | [14] 0.118 | [7] 0.105 | [8] 0.0646 | [2] 0.0787 | [15] 0.108 | [16] 0.149 | [17] 0.0961 | [18] 0.106 | [9] 0.129 | [10] 0.198 | [3] 0.141 | [4] 0.177 | [19] 0.133 | [20] 0.0552 | [21] 0.0565 | [22] 0.0635 | [23] 0.137 | [24] 0.158

Nc1ncnc2c1ncn2[C@@H]1O[C@H](CO)[C@@H](O)[C@@H]1O
inactive: 0.025 µM, library screen: screen2, EWS-FLI1 expression: high (no doxycycline) 0.125 | 0.025 µM, library screen: screen2, EWS-FLI1 expression: low (doxycycline-induced shRNA knockdown) 0.0247 | [13] 0.0965 | [14] 0.0781 | [1] 0.146 | [2] 0.0437 | [15] 0.134 | [16] 0.0881 | [17] 0.113 | [18] 0.0711 | [3] 0.229 | [4] 0.0883 | [19] 0.122 | [20] 0.114 | [21] 0.0774 | [22] 0.127 | 25 µM, library screen: screen2, EWS-FLI1 expression: high (no doxycycline) 0.0602 | 25 µM, library screen: screen2, EWS-FLI1 expression: low (doxycycline-induced shRNA knockdown) 0.0701 | [23] 0.0148 | [24] 0.128

Nc1nc(F)nc2c1ncn2[C@@H]1O[C@H](CO)[C@@H](O)[C@@H]1O
inactive: [13] -0.0149 | [14] 0.0418 | [15] 0.0122 | [16] 0.0299 | [17] -0.0547 | [18] 0.0332 | [19] 0.0695 | [20] 0.0196 | [21] 0.023 | [22] 0.0649 | [23] 0.0762 | [24] 0.0699

Nc1nccc2c1ncn2[C@@H]1O[C@H](CO)[C@@H](O)[C@H]1O
inactive: [1] 0.199 | [2] 0.0735 | [3] 0.0748 | [4] 0.125

CNc1ncnc2c1ncn2[C@@H]1O[C@H](CO)[C@@H](O)[C@H]1O
inactive: [1] 0.104 | [2] 0.0674 | [3] 0.0505 | [4] 0.098

Nc1ncnc2c1c(I)cn2[C@@H]1O[C@H](CO)[C@@H](O)[C@H]1O
active: [9] -1.08 | [10] -0.349 | [11] -2.42 | [12] -2.11
inactive: [5] 0.145 | [6] -0.151 | [7] -0.0341 | [8] -0.172

Nc1ncnc2c1ncn2C1CCCO1 (stereo unspecified)
active: [1] -0.183 | [2] -0.136 | [3] -0.771 | [4] -0.568

Nc1ncnc2c1ncn2C1CCCC1
inactive: [1] 0.222 | [2] 0.00723 | [3] 0.162 | [4] 0.101

COc1ccc(C(C)C(=O)c2ccc(O)cc2O)cc1 (stereo unspecified)
inactive: [7] 0.0783 | [8] 0.0339 | [9] 0.16 | [10] 0.123

CCOc1ccc(C(=O)c2cc(O)c(OC)c(OC)c2O)cc1
inactive: [7] 0.0714 | [8] 0.0518 | [9] 0.162 | [10] 0.129

CC(=O)OC1CCC2(C)C3=C(CC[C@H]2C1(C)C)[C@@]1(C)CC[C@@H]([C@@H](C)CCC=C(C)C)[C@]1(C)CC3 (stereo partly specified)
inactive: [7] 0.058 | [8] -0.000522 | [9] 0.0338 | [10] -0.0772

CCN1C(=O)/C(=C\c2cn(CCC#N)nc2-c2ccc(F)cc2)SC1=S
inactive: [7] 0.0868 | [8] 0.118 | [9] 0.107 | [10] -0.0141

O=C(NCc1ccco1)/C(=C\c1ccco1)NC(=O)c1cccs1
inactive: [7] 0.0268 | [8] 0.0429 | [9] 0.0986 | [10] 0.0245

O[C@@H](c1cc(C(F)(F)F)nc2c(C(F)(F)F)cccc12)[C@H]1CCCCN1
inactive: [7] 0.149 | [8] 0.0284 | [9] 0.156 | [10] 0.0765

OCC1OC(O)C(O)C(O)C1O (stereo unspecified)
inactive: [13] 0.00138 | [14] 0.0347 | [15] 0.0849 | [16] 0.0509 | [17] 0.0635 | [18] 0.0529 | [19] 0.0615 | [20] 0.0566 | [21] 0.0472 | [22] -0.0279 | [23] 0.168 | [24] 0.04

C[C@H]1c2cccc(O)c2C(O)=C2C(=O)[C@]3(O)C(O)=C(C(N)=O)C(=O)[C@@H](N(C)C)[C@@H]3[C@@H](O)[C@@H]21
inactive: [7] 0.0339 | [8] 0.251 | [1] 0.0723 | [2] 0.0745 | [9] 0.0598 | [10] 0.256 | [3] -0.00226 | [4] 0.0538

C=C1c2cccc(O)c2C(O)=C2C(=O)[C@]3(O)C(O)=C(C(N)=O)C(=O)[C@@H](N(C)C)[C@@H]3[C@@H](O)[C@H]12
inactive: [13] -0.0411 | [14] 0.0402 | [8] 0.0695 | [15] -0.0282 | [16] 0.0462 | [17] -0.105 | [18] 0.0725 | [10] 0.152 | [19] -0.0751 | [20] 0.0891 | [21] -0.0644 | [22] 0.0589 | [23] -0.0984 | [24] 0.0914
active: [7] -0.16 | [9] -0.0967

CN(C)c1ccc(O)c2c1C[C@H]1C[C@H]3[C@H](N(C)C)C(=O)C(C(N)=O)=C(O)[C@@]3(O)C(=O)C1=C2O
active: [7] -0.177 | [9] -0.0936
inactive: [8] -0.0588 | [1] 0.0664 | [2] 0.133 | [10] 0.0344 | [3] 0.00725 | [4] 0.0554

C=C1c2c(Cl)ccc(O)c2C(O)=C2C(=O)[C@]3(O)C(O)=C(C(N)=O)C(=O)[C@@H](N(C)C)[C@@H]3[C@@H](O)[C@H]12.O=C(O)c1cc(S(=O)(=O)O)ccc1O
active: [7] -0.128 | [9] -0.126
inactive: [8] 0.0882 | [10] 0.0927

CCCCCCCCCCCCCCC[C@@H](O)[C@H](CO)NC(C)=O
inactive: [1] 0.176 | [2] 0.139 | [3] 0.0603 | [4] 0.124

NC(=S)c1ccc[n+]([C@@H]2O[C@H](COP(=O)(O)OP(=O)(O)OC[C@H]3O[C@@H](n4cnc5c(N)ncnc54)[C@H](OP(=O)(O)O)[C@@H]3O)[C@@H](O)[C@H]2[O-])c1
inactive: [1] 0.209 | [2] 0.145 | [3] 0.254 | [4] 0.143

Clc1ccc(CN2CCN(Cc3c[nH]c4ccccc34)CC2)cc1
inactive: [7] 0.142 | [8] 0.175 | [9] 0.152 | [10] 0.116

COc1ccc2c(c1)OCC(=Cc1ccc(OC)c(O)c1)C2=O
inactive: [7] 0.111 | [8] 0.0739 | [9] 0.125 | [10] 0.0254

CCOC(=O)C1=C(C)NC2=C(C(=O)CC(C)(C)C2)C1c1coc2ccccc2c1=O (stereo unspecified)
inactive: [7] 0.113 | [8] 0.123 | [9] 0.0647 | [10] 0.0912

COc1ccc(CNS(=O)(=O)c2ccc(NC(C)=O)cc2)cc1
inactive: [7] 0.136 | [8] 0.114 | [9] 0.073 | [10] 0.0317

CC(=O)O[C@@H]1CC2C(C)(C)CCC[C@]2(C)C2CC[C@]3(C)C(=CC(=O)O[C@H]3c3ccoc3)[C@@]21C (stereo partly specified)
inactive: [7] 0.0969 | [8] 0.0706 | [9] 0.0583 | [10] 0.123

CC1=C(C(=O)OC2CCCC2)C(c2coc3ccccc3c2=O)C2=C(CCCC2=O)N1 (stereo unspecified)
inactive: [7] 0.0306 | [8] 0.112 | [9] 0.0744 | [10] 0.0338

Cc1cc(=O)c2c(o1)-c1c(cc(O)c(O)c1C(=O)O)OC2
inactive: [7] 0.0145 | [8] 0.0255 | [9] 0.0451 | [10] 0.0692

N[C@@H](CCC(=O)O)C(=O)O
inactive: [1] 0.193 | [2] 0.073 | [3] 0.108 | [4] 0.15

N[C@@H](CC(=O)O)C(=O)O
inactive: [2] 0.087 | [3] 0.0127 | [4] 0.00419
active: [1] -0.146

N[C@H](CO)C(=O)O
inactive: [1] 0.128 | [2] 0.103 | [3] 0.162 | [4] 0.112
